Assay outcomes (PubChem)
Mtb hypoxia rep – PubChem AID 1159583. M. tuberculosis hypoxia-regulated fluorescent reporter, fluorescence. fluorescence inhibition, % (concentration not given with the values). hit rate 0.1% among 300,000; in the data active = fluorescence inhibition mostly above about 23%, no sharp cut-off; inactive = mostly below about 17%
Rv3671c protease – Rv3671c serine protease inhibitors, primary screen, biochemical, fluorescence polarization, M. tuberculosis H37Rv; P9WHR9; inhibition, % at 5.96 µM; hit rate 0.048% among 320,000; AID 2606, 2010; in the data active = inhibition above about 38%;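 note: extracellular domain of Rv3671c used as enzyme; 0% = enzyme with DMSO and 100% = no enzyme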
Mtb FBA inh – Mtb FBA enzyme inhibitors, primary screen, biochemical, fluorescence, strain H37Rv; Fructose-bisphosphate aldolase (Mycobacterium tuberculosis (strain ATCC 25618 / H37Rv)), …; purified M. tuberculosis FBA, fluorescence read-out; inhibition, % at 1 µM; hit rate 2.3% among 360,000; AID 588726, 2011; in the data active = inhibition above about 27%;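 note: 0% = vehicle and 100% = reference inhibitor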
Target sequence (P9WQA3 whole entry, looked up): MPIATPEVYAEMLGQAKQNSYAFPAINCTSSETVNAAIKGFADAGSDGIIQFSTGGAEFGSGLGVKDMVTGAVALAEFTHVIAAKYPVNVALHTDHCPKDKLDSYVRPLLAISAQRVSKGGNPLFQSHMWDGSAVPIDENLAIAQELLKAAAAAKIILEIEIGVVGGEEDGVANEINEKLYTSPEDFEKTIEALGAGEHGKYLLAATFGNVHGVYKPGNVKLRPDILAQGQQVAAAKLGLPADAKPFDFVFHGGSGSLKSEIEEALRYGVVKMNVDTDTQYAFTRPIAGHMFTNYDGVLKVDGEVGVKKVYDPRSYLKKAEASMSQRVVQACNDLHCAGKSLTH
Mtb UGM inh – M. tuberculosis UGM enzyme inhibitors, primary screen, biochemical, fluorescence polarization, single point; UDP-galactopyranose mutase (Mycobacterium tuberculosis (strain ATCC 25618 / H37Rv)), …; purified UGM, fluorescence polarization probe displacement; inhibition, % at 10 µM; hit rate 0.06% among 320,000; AID 504406, 2011; in the data active = inhibition above about 10%, passing the limit was not always enough; inconclusive = no clear call, values can overlap the other calls
Target sequence (P9WIQ1 whole entry, looked up): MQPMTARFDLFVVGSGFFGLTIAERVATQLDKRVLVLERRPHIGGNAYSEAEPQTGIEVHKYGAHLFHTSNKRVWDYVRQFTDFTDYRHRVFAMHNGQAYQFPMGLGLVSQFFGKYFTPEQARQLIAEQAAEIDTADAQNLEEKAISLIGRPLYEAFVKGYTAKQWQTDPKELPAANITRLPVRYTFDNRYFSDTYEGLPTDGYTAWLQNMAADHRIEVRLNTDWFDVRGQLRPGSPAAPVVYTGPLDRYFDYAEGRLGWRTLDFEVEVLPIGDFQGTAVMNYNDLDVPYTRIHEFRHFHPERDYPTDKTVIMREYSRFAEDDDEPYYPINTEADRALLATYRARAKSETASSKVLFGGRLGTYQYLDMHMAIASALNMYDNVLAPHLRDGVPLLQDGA
FadD28 binding – inhibitors of FadD28 bisubstrate probe binding, primary screen, biochemical, fluorescence polarization, single point. inhibition, % at 12.5 µM. hit rate 0.22% among 360,000. AID 588549, 2011; in the data active = inhibition above about 8.5%, passing the limit was not always enough; inconclusive = no clear call, values can overlap the other calls
GDH-TPI counter – GDH-TPI coupling enzyme inhibitors, primary screen, artefact control for M. tuberculosis FBA inhibitor project, biochemical, absorbance, full deck. inhibition, % at 4.8 µM. hit rate 1.2% among 360,000. AID 588335, 2011. GDH-TPI coupled enzyme counterscreen, NADH absorbance; in the data active = inhibition above about 30%;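 note: 0% = DMSO wells and 100% = wells lacking the enzyme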
* marks the source's active call; other numbers are inactive results; ? = inconclusive; · = no result given; + = active, no number. In the library only some 3.5% were active in any assay of this set; here they are far more common.

SMILES | Mtb hypoxia rep | Rv3671c protease | Mtb FBA inh | Mtb UGM inh | FadD28 binding | GDH-TPI counter
N#CC(C#N)=CNc1cccnc1 | 7.6 | -2.8 | 5.3 | 1.2 | -1.1 | 43.0*
O=C(OCC#CCSc1nnc(-c2ccc(Br)cc2)o1)c1ccco1 | 35.2* | -4.1 | 0.8 | 2.6 | -4.1 | -9.3
O=C(O)c1ccc(C=NNC(=O)c2ccc(F)cc2)cc1 | 0.7 | · | · | · | · | ·
COc1ccc(/C=N/Nc2ncc(C(F)(F)F)cc2Cl)cc1OC | · | -2.6 | 5.7 | -0.1 | 2.8 | 41.3*
Cc1ccnc(NC(=O)/C=C/c2cccs2)c1 | 0.6 | 9.5 | 6.4 | 0.0 | 0.1 | 30.7*
O=S1(=O)N=C(N(CCO)/N=C/C=C/c2ccccc2)c2ccccc21 | · | -7.4 | -3.3 | -1.6 | -2.8 | 55.7*
C=C(CCC(O)C(C)(C)O)C1CC[C@]2(C)C1CCC1[C@@]3(C)CCC(=O)C(C)(C)C3CC[C@]12C (some centres not stated) | 14.0 | · | · | · | · | ·
N#Cc1nc(-c2ccccc2)oc1N1CCC(C(N)=O)CC1 | 4.4 | -7.8 | + | -0.9 | 0.4 | 15.2
COc1ccc(/C=C/C(=O)OCC(=O)NC2CCCCCCC2)cc1 | 1.3 | -5.0 | -2.2 | -1.0 | 0.7 | 5.4
CCCN(CCC)CCNC(=O)CCC(=O)Nc1ccc2nc(N3CCN(C)CC3)cc(C)c2c1 | -3.7 | 0.1 | + | 8.6 | -2.1 | 15.6
Cc1c(C)c2c(OCC(=O)NCc3ccccn3)cc3c(c2oc1=O)CCC(C)(C)O3 | · | -9.0 | + | 2.0 | -4.1 | 23.5
CCOC(=O)c1c(-c2ccc(OC)cc2)cn2ccccc12 | 17.6 | 7.4 | 26.1 | 0.4 | -1.7 | 3.5
CCOc1ccc2nc(SCC3CC3(Cl)Cl)[nH]c2c1 (configuration not stated) | 5.2 | -6.0 | -2.3 | -0.2 | -3.2 | 5.4
Cc1ccc(-n2nc(C)c3c(C)c(CCC(=O)NC(C)c4ccccc4)c(C)nc32)cc1 (configuration not stated) | 2.2 | 3.9 | 3.3 | -0.7 | -2.4 | 6.6
Cc1cc(C)nc(NS(=O)(=O)c2ccc(N/C=C3\CCCC3=O)cc2)n1 | · | -5.5 | -0.4 | 0.1 | -0.6 | 36.8*
Nc1nnc(CC(=O)N/N=C/c2ccc(-c3ccccc3)o2)s1 | · | -2.9 | 2.2 | -1.6 | -5.1 | 46.7*
CCC(=NNc1ccc([N+](=O)[O-])cc1)c1ccccc1 | 8.1 | · | · | · | · | ·
CN(C)CCCN(C(=O)/C=C/c1cccs1)c1nc2ccc(F)cc2s1 | 11.8 | 3.7 | -2.2 | -0.6 | -4.1 | 48.1*
CC(=O)N/C(=N/c1nc(C)cc(C)n1)Nc1ccc(Cl)cc1Cl | 5.0 | · | · | · | · | ·
COc1ccc(OC)c(NC(=O)c2c(NC(=O)CCC(=O)O)sc3c2CCCCC3)c1 | 13.2 | 3.3 | 0.9 | -0.4 | 1.8 | 5.6
Cc1ccc(NC(=O)C(=O)NCc2ccc(/C=C(/C#N)C(=O)NCc3cccnc3)o2)cc1C | 13.4 | 4.4 | 0.4 | -1.4 | -1.0 | 33.7*
Nc1[nH]c(N=NC(=O)c2ccc(F)cc2)c2ccccc12 | 4.1 | 1.5 | -1.9 | -1.0 | -6.3 | 32.9*
CCNc1nc(NCC)nc(NN=Cc2cc(OC)c(OC)c(OC)c2)n1 | 4.6 | · | · | · | · | ·
NC(=O)CCCn1c(C(=O)c2ccc(Cl)cc2)c2ccc([N+](=O)[O-])cc2[n+]1[O-] | 40.1* | -0.5 | -0.6 | 1.9 | 0.3 | 16.2
CCOC(=O)C1CCN(C(=O)Cn2cnc3sc(C)c(S(=O)(=O)N4CCCCC4)c3c2=O)CC1 | -6.9 | 1.2 | -1.9 | -2.6 | -2.3 | 5.0
SMILES | Mtb hypoxia rep | Rv3671c protease | Mtb FBA inh | Mtb UGM inh | FadD28 binding | GDH-TPI counter
CON=Cc1ccc(Oc2ccc([N+](=O)[O-])cc2[N+](=O)[O-])c(OC)c1 | -3.6 | · | · | · | · | ·
COc1ccc(OC)c(-c2cc(-c3cccnc3)nc(N)c2C#N)c1 | · | -7.5 | 0.0 | 0.0 | -2.4 | 28.3
COc1ccc(CCNc2oc(-c3ccc(OC)c(OC)c3)nc2C#N)cc1 | 16.4 | 0.0 | + | -0.8 | 12.3* | 36.0*
COc1cc(/C=N/N=C2/NC(=O)C(Cc3ccc(F)cc3)S2)ccc1O (configuration not stated) | · | -1.4 | 3.5 | -0.2 | 3.8 | 42.0*
CCOC(=O)N1CCN(C(=O)c2cc3c(s2)-c2ccccc2OC3)CC1 | 2.7 | -9.0 | 146.9* | 0.5 | 1.1 | 23.2
Cc1cc(C)n(CCC(=O)N/N=C/c2ccc(O)cc2O)n1 | · | 10.2 | 3.6 | · | -1.5 | 31.1*
CCCCNc1c(-c2ccc(OC)c(Sc3ccc(OC)cc3)c2)nc2ccccn12 | · | 4.7 | 28.1* | 0.5 | 0.2 | 13.8
CCC(C)C(N)c1cn(C(CCCCN)C(=O)N2CCNCC2)nn1 (configuration not stated) | 3.3 | · | · | · | · | ·
COc1ccc(/C=C/C(=O)Nc2cccc(S(=O)(=O)NC3=NCCCCC3)c2)c(OC)c1 | 3.2 | -28.0 | 3.9 | -2.7 | -5.0 | 36.0*
Cc1ccc(S(=O)(=O)N2CCN(C(=O)c3cc(S(=O)(=O)N4CCOCC4)c(Cl)cc3Cl)CC2)cc1 | 28.0* | · | -0.7 | · | -3.0 | -7.5
Cn1c(=O)c2cc(NC(=S)NC3CCCCC3)ccc2n1C/C=C/c1ccccc1 | · | · | 9.1 | · | ? | 10.1
CCOC(=O)Nc1ccc2c(CN3C(=O)NC(CC)(CC)C3=O)cc(=O)oc2c1 | · | -5.5 | · | 3.5 | · | ·
COc1ccc(C(=O)NCC(=O)NN=Cc2c(C)[nH]c3ccccc23)cc1 | 1.2 | · | · | · | · | ·
C(=Nc1cccc2c(N=Cc3ccco3)cccc12)c1ccco1 | · | -13.3 | 61.6* | 5.6 | -1.7 | 3.9
COC(=O)c1c(-c2ccccc2)csc1N | -1.8 | -6.6 | 2.9 | 2.8 | 0.9 | 3.1
C=CCOC(=O)C1=CC(c2csc3ccccc23)CC(OCCCCO)O1 (configuration not stated) | 19.4 | · | · | · | · | ·
CN(CCC#N)C(=O)COC(=O)c1ccccc1OCc1ccccc1Cl | 3.8 | 4.3 | 3.9 | 0.1 | -4.0 | -2.5
COc1cc2nc(N3CCN(c4cc(C)ccc4C)CC3)nc(N)c2cc1OC | -16.0 | 9.4 | 5.8 | -0.7 | -6.7 | 15.2
Cc1nc2ccccn2c1C(=O)NN=Cc1cc(C)n(-c2ccc(Br)cc2)c1C | 4.6 | · | · | · | · | ·
COc1ccc(/C=C2\C(=O)N(c3c(Cl)cc(Cl)cc3Cl)N=C2NC(=O)c2cccc([N+](=O)[O-])c2)cc1 | -6.0 | -6.2 | -2.9 | -1.3 | 8.4* | 4.4
Cc1ccc(-c2nc(S(=O)(=O)c3ccc(C)cc3)c(SCC(N)=O)o2)cc1 | 0.8 | -7.1 | -1.1 | 0.7 | -6.9 | -9.3
CCCCCCSc1ccc(-c2nc3ccc(Cl)cn3c2NCCCC)cc1OC | 4.7 | 1.6 | 3.9 | · | -4.4 | -3.5
